Assay [1] is described as follows: Her2 expression decrease, cell viability multiplex – SKBR3 breast tumor cells, AlphaScreen, ATP viability, primary screen (AID 461;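 active = Her2 level under about 52% in both replicate screens, with viability over 70% of control, limit read from the data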;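 for Her2 level: lower value means less Her2 protein in the cells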;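 for viability: percent of carrier control wells set as 100% viability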). The conditions noted are these: SKBR3 Her2 protein level, 18-24 h, measured here: SKBR3 viability, ATP luminescence, at 10 µM. For orientation: Bead proximity is the source of the signal in Alpha formats.
For assay [2], the target named is Receptor tyrosine-protein kinase erbB-2 (Homo sapiens) (UniProt P04626). The description is as above. The conditions noted are these: 18-24 h, at 10 µM, stronger effect = lower value.
Assay [3] is described as follows: reduced viability of SK-BR-3 breast cancer cells – cell-based, 24 h, human, pilot screen (AID 572;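 active = viability at or below 10% of carrier control in both of two separate runs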;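 note: compound exposure lasted between 18 and 24 h rather than exactly 24 h; 100% = carrier-treated control wells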). The conditions noted are these: SK-BR-3 viability, CellTiter-Glo luminescence, at 10 µM, stronger effect = lower value.
Assay [4] in a line: HUVEC growth inhibition – cell-based, human, primary screen (AID 575;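 active = viability at or below 30% in both replicate assays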;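 note: 100% = median of untreated cell wells with 0.1% DMSO on each plate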). The conditions noted are these: HUVEC proliferation, CellTiter-Glo luminescence, 72 h; at 10 µM; stronger effect = lower value. For orientation: In ATP-based viability assays light output follows the ATP content of the culture.
Assay [5] can be described thus: H69AR cell proliferation blockers – human, duplicate replicates, primary screen (AID 580;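 active = viability at or under a set limit in both replicates, limit being median viability minus 3 SD, cut at about 48% in these data, passing the limit was not always enough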;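 note: 100% = mean luminescence of untreated wells and 0% = no signal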). The conditions noted are these: H69AR lung tumor cells viability, ATP luminescence, 72 h; at 10 µM; stronger effect = lower value.
Assay [6] can be described thus: MRP1 drug-resistance reversers in H69AR cells – cell-based, doxorubicin co-treatment, pilot screen (AID 601;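 active = viability loss from added drug above about 55%, and viability with drug at most 40%, in both replicates, limit read from the data, passing the limit was not always enough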). The conditions noted are these: CellTiter-Glo, 72 h, at 10 µM; for differential viability (reversal): stronger effect = higher value.
Assay [7] in a line: yeast transport mutant growth inhibition pilot in 384-well plates, post-Golgi transport modulator project (AID 636; in the data active = inhibition above about 31%). To be noted: absorbance 615 nm, about 18 h, stronger effect = higher value.
Assay [8] is described as follows: growth suppression of yeast trafficking mutant, preliminary HTS, modulators of trafficking downstream of Golgi apparatus project, 1536-format plate, OD 615 nm (AID 637; in the data active = inhibition above about 30%). To be noted: yeast transport mutant growth, absorbance 615 nm, 18 h; stronger effect = higher value.
Assay [9] in a line: S. cerevisiae growth inhibition in permissive medium (OD615), pilot counter-assay for S. cerevisiae lifespan shortening project, permissive growth control (AID 705;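 active = growth inhibition above 25% in both replicates, a cutoff set 3 SD above the mean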). The conditions noted are these: OD615, 24 h, at 10 µM, stronger effect = higher value.
Assay [10] is described as follows: S. cerevisiae growth inhibition in restrictive medium, OD615, pilot screen, restrictive growth control, yeast lifespan reduction project (AID 706;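 active = growth inhibition above a set limit, 3 SD over mean compound inhibition, in both replicates, cut at about 43% in these data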;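 note: modified DeaD lifespan yeast strain shifted to restrictive glucose medium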). The conditions noted are these: OD615, 48 h, at 10 µM, stronger effect = higher value.
Assay [11] is described as follows: doxorubicin toxicity protection in MRP-1 cells – H69AR cells, CellTiter-Glo, duplicate, MRP-1 activator project, pilot screen (AID 807;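 active = viability increase at or above a cutoff of the median across tested compounds plus 3 SD, cut at about 8.5% in these data, passing the limit was not always enough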;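 note: compound pretreatment 18-22 h then 72 h combined with doxorubicin; 0% = doxorubicin alone and 100% = vehicle without doxorubicin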). The conditions noted are these: H69AR viability with doxorubicin, CellTiter-Glo luminescence; at 10 µM; stronger effect = higher value.
The nature of assay [12]: viability of HCT116 without oncogenic beta-catenin – human colon tumor cells, pilot screen (AID 823;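 active = cell viability at or below a set limit in both duplicate runs, the limit being the all-compound median minus 4 SD, cut at about 23% in these data, passing the limit was not always enough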;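 note: 0% = wells killed by 20 µM Hyamine and 100% = untreated DMSO cell wells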). To be noted: HCT116 beta-catenin knockout viability, CellTiter-Glo, 60 h; at 10 µM; stronger effect = lower value.
A short description of assay [13]: viability of PTEN-null HCT116 cells – cell-based, HCT116 clonal line, CellTiter-Glo, pilot screen (AID 824;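 active = viability at or below 27.92% in each of two runs, the all-compound median minus 4 SD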;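 note: 0% = 20 µM Hyamine control and 100% = vehicle cell control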). The conditions noted are these: HCT116 PTEN-deleted viability, 60 h, at 10 µM, stronger effect = lower value.
The nature of assay [14]: RAM pathway blockade in budding yeast – dse1pr::URA3 reporter, 5-FOA selection, pilot screen (AID 869;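 active = inhibition over a set limit, the all-compound mean plus 3 SD, in both replicate runs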;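 note: 0% = DMSO wells with no growth and 100% = 10 µM 1-NA-PP1 with full growth; RAM network block rescues cells from 5-FOA so hits raise OD615 growth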). The conditions noted are these: S. cerevisiae dse1pr::URA3 5-FOA growth, OD615, 2 d; at 10 µM; stronger effect = higher value; strain carries analog-sensitive mutant Cbk1 kinase.
Assay [15] in a line: RAM signaling pathway blockade in yeast – S. cerevisiae, Pdr1DBD-CYC8 efflux-inhibited sensitized strain, primary screen (AID 1298).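 Note: 0% = DMSO untreated cells without growth and 100% = 10 µM 1-NA-PP1 full growth; higher means more yeast growth rescued from 5-FOA killing.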 To be noted: S. cerevisiae cbk1-as DSE1-URA3 strain, 5-FOA growth OD615, 2 d; at 50 µM; stronger effect = higher value.
Setting [16] is: H69AR cells + 2 uM doxorubicin, measured here: viability with 2 uM doxorubicin, stronger effect = lower value.
The mark [17] stands for this setting: H69AR cells, compound alone cytotoxicity.

SMILES strings stand for the structures. Inconclusive results are not listed. Active and inactive are the calls of the source.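 Rule for the calls, unless noted: active = RAM network inhibition above 8.4% in each of two replicates, 3 SD over the compound average; inconclusive = above 8.4% inhibition in only one replicate; inactive = 8.4% inhibition or less in each replicate.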

Chain of Receptor tyrosine-protein kinase erbB-2 (Homo sapiens) (P04626 whole entry, looked up): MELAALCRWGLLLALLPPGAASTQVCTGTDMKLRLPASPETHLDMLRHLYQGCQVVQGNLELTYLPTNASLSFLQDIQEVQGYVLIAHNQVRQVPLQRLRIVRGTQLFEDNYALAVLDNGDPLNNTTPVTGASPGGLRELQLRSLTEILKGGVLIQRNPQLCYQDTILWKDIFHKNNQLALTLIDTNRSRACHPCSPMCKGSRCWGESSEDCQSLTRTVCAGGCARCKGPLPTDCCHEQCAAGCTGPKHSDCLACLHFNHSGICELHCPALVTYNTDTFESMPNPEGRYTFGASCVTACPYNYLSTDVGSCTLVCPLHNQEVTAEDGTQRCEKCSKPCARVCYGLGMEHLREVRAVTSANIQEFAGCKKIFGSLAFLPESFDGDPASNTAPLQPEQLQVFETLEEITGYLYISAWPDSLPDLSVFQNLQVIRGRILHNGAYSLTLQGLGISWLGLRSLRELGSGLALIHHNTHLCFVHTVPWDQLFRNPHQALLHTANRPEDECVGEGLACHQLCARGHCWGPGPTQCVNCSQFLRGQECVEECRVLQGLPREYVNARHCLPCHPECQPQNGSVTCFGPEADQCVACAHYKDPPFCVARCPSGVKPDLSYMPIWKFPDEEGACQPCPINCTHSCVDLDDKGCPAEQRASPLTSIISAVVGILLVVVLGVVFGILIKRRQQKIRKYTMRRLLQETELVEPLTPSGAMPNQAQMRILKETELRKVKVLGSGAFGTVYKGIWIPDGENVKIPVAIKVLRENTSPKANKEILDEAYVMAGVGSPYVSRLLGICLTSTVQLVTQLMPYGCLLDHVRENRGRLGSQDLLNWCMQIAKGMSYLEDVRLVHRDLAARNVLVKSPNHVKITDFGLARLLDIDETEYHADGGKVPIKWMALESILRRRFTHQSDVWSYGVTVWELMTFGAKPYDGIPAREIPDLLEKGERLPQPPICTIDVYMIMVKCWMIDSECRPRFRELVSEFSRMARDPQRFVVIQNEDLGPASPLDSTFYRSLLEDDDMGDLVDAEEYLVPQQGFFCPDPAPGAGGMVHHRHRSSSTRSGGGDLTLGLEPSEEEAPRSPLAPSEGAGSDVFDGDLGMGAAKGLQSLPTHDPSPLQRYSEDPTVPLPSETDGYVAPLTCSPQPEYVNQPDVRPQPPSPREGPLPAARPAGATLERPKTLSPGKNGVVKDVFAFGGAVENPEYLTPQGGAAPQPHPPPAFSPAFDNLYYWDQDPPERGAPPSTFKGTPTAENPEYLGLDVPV

By viability is commonly meant a read-out of living cells in per cent, often relative to untreated cells. For orientation: inhibition means the drop in the measured response relative to a control, in per cent. On to `Cn1c(/C=N/n2cnnc2)nc2ccccc21`, for which the viability was 100% in assay [1]; 100% (inactive) in [3]; 105% (inactive) in [4]; 83.4% (inactive) in [5]; 97.8% in assay [6] (setting [16]); 83.4% in assay [6] (setting [17]). The viability in assay [12] is 94% (inactive); in [13], 94.2% (inactive). Moreover, the Her2 level in assay [2] was 78% (inactive). Moreover, in assay [6] (H69AR cells + 2 uM doxorubicin), the differential viability (reversal) was -14.4% (inactive). For the same compound, the figures for the inhibition in [7], in assay [8] and in assay [14] were -0.26% (inactive), -5% (inactive) and 0.41% (inactive), respectively. The growth inhibition in assay [9] is -4.11% (inactive); in assay [10], -2.04% (inactive). Moreover, in assay [11], the viability increase is -3.76% (inactive). The RAM network inhibition in assay [15] was 5.84% (inactive).
Consider `CCOC(=O)Nc1ccc2c(c1)N(C(=O)OCCN(C)C)c1ccccc1CC2`, for which the viability in [1] is 94.5%; in [3] it was 94.5% (inactive); in assay [4], 77.5% (inactive); in [5], 90.2% (inactive); in [6] (setting [16]), 77.7%; in assay [6] (setting [17]) it was 90.2%. For the same compound, the viability is 73.5% (inactive) in assay [12] and 78.8% (inactive) in [13]. Also, in [2], the Her2 level was 100% (inactive). In assay [6] (H69AR cells + 2 uM doxorubicin), the differential viability (reversal) is 12.4% (inactive). Further, the inhibition in assay [7] was -7.07% (inactive); in [8], -9.02% (inactive); in [14] it was 1.89% (inactive). The growth inhibition was -10.3% (inactive) in assay [9] and -0.265% (inactive) in [10]. For the same compound, in [11], the viability increase is -4.23% (inactive). In [15], the RAM network inhibition was 2.2% (inactive).
On to `CCOC(=O)C1CCN(C(=O)CN(c2ccc(Cl)c(C(F)(F)F)c2)S(C)(=O)=O)CC1`, for which the viability in assay [1] was 112%; in assay [3], 112% (inactive); in assay [4] it was 107% (inactive); in [5], 92.1% (inactive); in assay [6] (setting [16]), 102%; in assay [6] (setting [17]) it was 92.1%. The figures for the viability in assay [12] and in assay [13] were 88.1% (inactive) and 84.7% (inactive), respectively. The Her2 level in [2] was 100% (inactive). The differential viability (reversal) in [6] (H69AR cells + 2 uM doxorubicin) is -9.81% (inactive). The figures for the inhibition in [7], in [8] and in [14] were -0.65% (inactive), -2.5% (inactive) and -0.1% (inactive), respectively. For the same compound, the growth inhibition in assay [9] was -11.9% (inactive); in assay [10] it was -8.95% (inactive). Besides, the viability increase in [11] is -3.24% (inactive). In addition, the RAM network inhibition in [15] was 0.63% (inactive).
Take `COCCNC(=O)CN1C(=O)CSc2ncccc21`: the viability in assay [1] is 83.5%; in [3], 83.5% (inactive); in assay [4], 97.8% (inactive); in assay [5], 86.4% (inactive); in assay [6] (setting [16]), 95.1%; in assay [6] (setting [17]), 86.4%. Besides, the viability is 102% (inactive) in [12] and 92% (inactive) in assay [13]. In assay [2], the Her2 level was 88% (inactive). Moreover, the differential viability (reversal) in assay [6] (H69AR cells + 2 uM doxorubicin) was -8.7% (inactive). The inhibition in assay [7] was -4.67% (inactive); in [8], -0.33% (inactive); in [14], 1.92% (inactive). Also, the growth inhibition in assay [9] is 2.19% (inactive); in assay [10] it was -5.72% (inactive). Besides, the viability increase in assay [11] is -0.21% (inactive). The RAM network inhibition in [15] is 0.97% (inactive).
Turning to `CCOC(=O)c1ccc(NC(=O)Cn2cc3c(n2)CCC(C)C3)cc1` (stereo not given), the viability was 91.5% in [1]; 91.5% (inactive) in [3]; 91.4% (inactive) in assay [4]; 91.9% (inactive) in [5]; 99.5% in [6] (setting [16]); 91.9% in assay [6] (setting [17]). Further, the viability in assay [12] was 102% (inactive); in assay [13], 106% (inactive). In addition, in [2], the Her2 level is 92% (inactive). Also, the differential viability (reversal) in assay [6] (H69AR cells + 2 uM doxorubicin) is -7.62% (inactive). Also, the inhibition in assay [7] was -2.8% (inactive); in assay [8] it was -2.13% (inactive); in [14], 1.92% (inactive). In addition, the growth inhibition is -3.82% (inactive) in [9] and 5.5% (inactive) in [10]. Also, in [11], the viability increase is 0.35% (inactive). Moreover, in assay [15], the RAM network inhibition is 6.92% (inactive).

Source of the values: PubChem BioAssay.
